Test results taken from PubChem BioAssay AID1376 (SRMLSC, 2008).
Out of some 220,000 compounds screened, about 530 (0.24%) were called active. Shown is part of a subset that was picked to be rich in actives. Entries with a potency or affinity are not part of this list. A number with no mark means an inactive call. Cut-off read from the data, not from the text of the source: active = inhibition above about 13%; inconclusive = no clear call, values can overlap the other calls; inactive = below that.

Target: Bifunctional protein GlmU (Mycobacterium tuberculosis (strain ATCC 25618 / H37Rv)) (UniProt P9WMN3)
Sequence (P9WMN3 whole entry, looked up): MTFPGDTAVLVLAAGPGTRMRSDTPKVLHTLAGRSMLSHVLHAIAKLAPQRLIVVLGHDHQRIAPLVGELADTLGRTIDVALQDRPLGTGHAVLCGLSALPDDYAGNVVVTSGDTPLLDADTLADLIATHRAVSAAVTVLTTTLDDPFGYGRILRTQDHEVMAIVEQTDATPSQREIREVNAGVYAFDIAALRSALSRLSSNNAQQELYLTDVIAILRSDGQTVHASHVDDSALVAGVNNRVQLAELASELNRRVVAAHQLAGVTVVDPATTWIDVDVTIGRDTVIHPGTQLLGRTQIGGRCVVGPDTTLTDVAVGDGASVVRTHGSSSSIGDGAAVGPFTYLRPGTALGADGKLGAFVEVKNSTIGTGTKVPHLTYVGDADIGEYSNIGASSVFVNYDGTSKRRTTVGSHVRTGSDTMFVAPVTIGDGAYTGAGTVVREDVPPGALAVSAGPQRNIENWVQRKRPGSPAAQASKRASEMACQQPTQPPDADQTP
Assay: inhibition of mycobacterial GlmU enzyme – biochemical, glucosamine-1-phosphate acetyltransferase (AID 1376);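 note: 0% = complete reaction with vehicle and 100% = reaction without substrate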
Conditions: M. tuberculosis GlmU acetyltransferase enzyme assay; stronger effect = higher value;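 tested at 30 µM in the primary screen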

Going from `N#CC1=C(N)Oc2c(oc(CO)cc2=O)C1c1ccsc1` (stereo not drawn) to `CCOC(=O)C1=C(NC#N)OC(C)=C(C)C1c1ccc(O)cc1` (stereo not drawn), the inhibition falls from -2.69% to -6.11%.

Going from `Cc1nn(-c2ccc(Cl)cc2)c(NC(=O)C(C)C)c(-c2ccccc2)c1=O` to `Cc1cc(/C=C2\C(=O)NC(=O)N(Cc3ccccc3Cl)C2=O)c(C)n1-c1ccc(C(=O)O)cc1`, the inhibition rises from -2.2% to -0.15%.

First: COc1cc(/C=C2/SC(=Nc3ccc(O)cc3)NC2=O)cc(OC)c1O
Second: COc1cc(/C=C2\SC(=Nc3ccc(O)cc3)NC2=O)cc(OC)c1OC
The inhibition of the first is higher: 7% for the first, -1.9% for the second.

First: COc1ccccc1C1=NNC(=NCc2ccccc2)SC1
Second: O=C1CCN(Cc2ccccc2)S(=O)(=O)c2ccccc21
The inhibition of the first is lower: -1.42% for the first, 1.98% for the second.

First: CCN(c1ccccc1)S(=O)(=O)c1ccc(OC)c(NC(=O)CN(C)C)c1
Second: CCC(Oc1ccccc1)C(=O)NCc1ccc(S(N)(=O)=O)cc1 (stereo not drawn)
The inhibition of the first is lower: -3.46% for the first, 1.79% for the second.

First: CC(C(=O)Nc1ccc(S(=O)(=O)N2CCCCC2)cc1)N1CCN(c2ccccn2)CC1 (stereo not drawn)
Second: Cc1ccc(S(=O)(=O)N2CCN(c3ccccn3)CC2)cc1
The inhibition of the first is lower: 0.72% for the first, 3.12% for the second.

Compared with `Cc1c(C)n(C(=O)CSc2ncn[nH]2)c2ccccc12`, `Cc1[nH]c2ccccc2c1C(=O)CSc1nc2ccccc2[nH]1` is higher in inhibition: 1.07% for the first, 2.48% for the second.

Compared with `CCCCCOc1ccc(C(=O)N(Cc2ccco2)C2CCS(=O)(=O)C2)cc1` (stereo not drawn), `Cc1cc(/C=C2\C(=O)NC(=O)N(Cc3ccco3)C2=O)c(C)n1-c1ccc(C(=O)O)cc1` is higher in inhibition: 2.23% for the first, 9.99% for the second.

Compared with `Cc1ccc(C)n1-c1cccc(NC(=O)c2ccccc2)c1`, `O=C(O)c1cccc(NN=C2c3ccccc3-c3ccccc32)c1` is higher in inhibition: -0.99% for the first, 1.86% for the second.

First: Cn1c(Cn2c(=O)sc3ccccc32)nnc1SCC(=O)N1CCc2ccccc21
Second: C=CCn1c(=O)c2ccccc2n2c(SCC(N)=O)nnc12
The inhibition of the first is lower: -3.8% for the first, -2.87% for the second.

Going from `O=C1CCN(S(=O)(=O)c2ccccc2)CCN1CCOCc1ccc(F)cc1` to `CC1(C)Cc2cccc(OCC(=O)N3CCN(S(=O)(=O)c4ccc(F)cc4)CC3)c2O1`, the inhibition falls from -0.16% to -1.15%.

Going from `CC1=CC(C)(C)N2C(=O)C3(C(C#N)=C(N)OC4=C3C(=O)CCC4)c3c(C)c(C)cc1c32` (stereo not drawn) to `CCOC(=O)C1=C(N)OC2=C(C(=O)CCC2)C12C(=O)N(C)c1ccccc12` (stereo not drawn), the inhibition rises from 0.73% to 2.06%.

Going from `COc1nc(OC)nc(Oc2ccc(Cl)cc2[N+](=O)[O-])n1` to `COc1ccc([N+](=O)[O-])c(S(=O)(=O)c2ccccc2)n1`, the inhibition rises from -2.5% to 11.9%.

First: CC(C(=O)NN)n1nnc(N2CCOCC2)n1 (stereo not drawn)
Second: O=C1NC(=S)S/C1=C/c1ccc(N2CCOCC2)o1
The inhibition of the first is lower: -4.73% for the first, 11.4% for the second.

First: O=C(Nc1cccc(-c2csc(Nc3ccc(Cl)cc3)n2)c1)c1cccc(C(F)(F)F)c1
Second: O=C(CSc1nnc(-c2ccncc2)n1Cc1ccco1)Nc1nc(-c2ccccc2)cs1
The inhibition of the first is higher: 0.14% for the first, -0.09% for the second.

First: COC(=O)c1n[nH]nc1-c1ccccc1
Second: COC(=O)c1cc(-c2ccccc2)n[nH]1
The inhibition of the first is higher: 2.77% for the first, 1.61% for the second.

Compared with `O=C(O)c1cccc(N/N=C/c2cccs2)c1`, `CC(=O)Nc1ccc2ccccc2c1` is lower in inhibition: 4.35% for the first, 1.2% for the second.

Compared with `Cc1ccc(C(=O)N/C(=C\c2ccccc2)C(=O)NCc2cccnc2)cc1`, `Cc1ccc(-n2c(Cc3ccccc3)nnc2SCC(=O)NNC(=O)Cc2ccccc2)cc1` is higher in inhibition: -0.7% for the first, 2.04% for the second.

Going from `CCCNC(=O)Cn1cnc2sc(C(=O)Nc3cc(OC)c(OC)c(OC)c3)c(C)c2c1=O` to `COc1cc(N(C(=O)Cc2cccs2)C(C(=O)NC2CCCCC2)c2cccc(OC)c2OC)ccc1-n1cnnn1` (stereo not drawn), the inhibition falls from 1.29% to -6.93%.

First: CNc1ccc(Br)cc(C(=O)/C=C/c2cccc(OC)c2OC)c1=O
Second: CNc1ccc(Br)cc(C(=O)/C=C/c2ccc(Cl)cc2Cl)c1=O
The inhibition of the first is lower: 0.88% for the first, 10.2% for the second.

First: CCS(=O)(=O)c1ccc(O)c(NC(=O)/C=C/c2ccc(Cl)cc2)c1
Second: CC(=O)Nc1ccc(S(=O)(=O)Nc2ccc(=O)n(Cc3ccc(Cl)c(Cl)c3)c2)cc1
The inhibition of the first is higher: 0.22% for the first, -3.3% for the second.

Going from `O=C(O)CNC(=O)C(Cc1ccccc1)NC(=O)OCc1ccccc1` (stereo not drawn) to `O=C(CC(NC(=O)c1ccccc1Cl)c1ccccc1)NC1=NCCS1` (stereo not drawn), the inhibition rises from 2.74% to 2.83%.

Going from `Cc1ccccc1CSc1nnc(-c2cnccn2)n1C` to `Cn1c(SCc2ccccc2)nnc1-c1cnccn1`, the inhibition falls from 4.71% to -1.68%.

Going from `Cc1ccc(-c2cc(O)cc3sc(=O)oc23)cc1C` to `COc1ccc(-c2c(-c3ccc(OCC(=O)NN)cc3O)n[nH]c2C)cc1`, the inhibition rises from -5.89% to 4.13%.

Compared with `C/C(=N\OCc1ccc(C#N)cc1)c1ccccc1`, `C/C(=N\OCc1ccccc1C#N)c1cc2ccccc2o1` is lower in inhibition: 2.31% for the first, -1.63% for the second.

Going from `COc1cc(CNCc2c[nH]c3ccccc23)cc(OC)c1` to `CN/N=C(\Cc1nc2ccccc2[nH]1)c1ccc([N+](=O)[O-])cc1`, the inhibition rises from 0.77% to 2.32%.

First: O=C(N/N=C/c1ccc(-c2cccc([N+](=O)[O-])c2)o1)c1ccccc1O
Second: Cc1cccc2cc(/C=N/NC(=O)[C@H]3C[C@@H]3c3ccccc3)c(Cl)nc12
The inhibition of the first is higher: 0.51% for the first, -1.46% for the second.

First: N/C(=N\N=C\c1ccc(O)cc1O)N[N+](=O)[O-]
Second: CCOC(=O)c1nc2ccccc2nc1C
The inhibition of the first is lower: 1.33% for the first, 3.05% for the second.

First: O=C1CCCN1c1cc(Cl)cc(Cl)c1
Second: Cc1cccc(NC(=O)C2CCCN(S(=O)(=O)c3cccc4cccnc34)C2)c1 (stereo not drawn)
The inhibition of the first is lower: 0.87% for the first, 1.23% for the second.

Going from `CCC(C)N(CCNC(=O)CC1Oc2ccc(C)cc2NC1=O)C1CCCCC1` (stereo not drawn) to `CCCS(=O)(=O)N1CCC(C(=O)NCCCOC(C)C)CC1`, the inhibition falls from 4.05% to -1.86%.

Compared with `NNC(=O)COc1ccc(-c2n[nH]c(C(F)(F)F)c2-c2ccc(Br)cc2)c(O)c1`, `NNC(=O)c1cncn1-c1ccc(F)cc1` is higher in inhibition: -2.65% for the first, -2.24% for the second.

First: CC(=O)Nc1ccc2nc3ccccc3nc2c1
Second: O=C(Nc1ccncc1)C1CCCN(S(=O)(=O)c2cccc3cccnc23)C1 (stereo not drawn)
The inhibition of the first is higher: 3.15% for the first, -3.59% for the second.

First: CCC(C)(C)n1nnnc1CN1CCC(n2c(C)nc3cc(C(F)(F)F)ccc32)CC1
Second: OCCNc1nc(Nc2ccccc2Cl)nc(N2CCCC2)n1
The inhibition of the first is lower: 2.13% for the first, 2.46% for the second.

Going from `CCCC1=NN2C(=N)/C(=C\c3ccc(SCc4ccco4)o3)C(=O)N=C2S1` to `CCC1=NN2C(=N)/C(=C\c3ccc(SCc4ccco4)o3)C(=O)N=C2S1`, the inhibition falls from 30.6% to 4.74%.

First: O=C1/C(=C\c2ccco2)SC(=S)N1c1ccccc1
Second: O=C(O)CN1C(=O)/C(=C/c2ccc(SCc3ccccc3)o2)SC1=S
The inhibition of the first is lower: 8% for the first, 18.9% for the second.

Compared with `Cc1cccc(C)c1-n1cccc1/C=C1\SC(=S)N(c2cccc(C(=O)O)c2)C1=O`, `Cn1cccc1/C=C1/C(=O)NC(=O)N(Cc2ccccc2)C1=O` is higher in inhibition: -2.25% for the first, -0.82% for the second.

Going from `N=C1/C(=C\c2ccc(SCc3ccco3)o2)C(=O)N=C2SC=NN12` to `CCOc1cc(/C=C2/SC(=S)NC2=O)ccc1OC(=O)c1ccco1`, the inhibition falls from 8.44% to 1.76%.

Compared with `CCC(C)NS(=O)(=O)c1ccc(S(=O)(=O)N(CCc2ccc(OC)c(OC)c2)Cc2cccs2)cc1` (stereo not drawn), `Cc1ccc([N+](=O)[O-])cc1S(=O)(=O)Nc1ccccn1` is higher in inhibition: -1.89% for the first, 12.5% for the second.

Going from `Cn1cccc1/C=C1/C(=O)NC(=O)N(Cc2ccc(F)cc2)C1=O` to `O=C1NC(Cc2c[nH]c3ccccc23)C(=O)N1Cc1ccc(CN2C(=O)NC(Cc3c[nH]c4ccccc34)C2=O)cc1` (stereo not drawn), the inhibition rises from -4.26% to 3.5%.

With `COc1cc(/C=C2\SC(=Nc3ccc(O)cc3)NC2=O)cc(OC)c1O` the inhibition was 69.2% (active).
`CC(=O)Nc1ccc(S(=O)(=O)N2CCN(c3ccccn3)CC2)cc1` was tested, and the inhibition was 14% (active).
In the case of `CCOC(=O)C1=C(N)OC2=C(C(=O)CCC2)C12C(=O)N1c3c(ccc(C)c32)C(C)=CC1(C)C` (stereo not drawn), the inhibition is reported as 14.7% (active).
`COc1ccc([N+](=O)[O-])c(S(=O)(=O)c2ccc(Cl)cc2)n1` was tested, and the inhibition was 13.8% (active).
`COC(=O)c1[nH]nc(C(=O)OC(C)(C)C)c1-c1ccccc1` was tested, and the inhibition was 13.6% (active).
In the case of `CNc1ccc(Br)cc(C(=O)/C=C/c2cccc(Cl)c2Cl)c1=O`, the inhibition is reported as 13% (active).
In the case of `Cn1c(SCc2ccccn2)nnc1-c1cnccn1`, the inhibition is reported as 13.4% (active).
In the case of `Cc1c(Br)c(O)c(Br)c2sc(=O)oc12`, the inhibition is reported as 14.6% (active).
In the case of `C/C(=N\OCc1ccc(C#N)cc1)c1cc2ccccc2o1`, the inhibition is reported as 14% (active).
In the case of `COc1ccc(-c2c(-c3ccc(OCC(=O)NN)cc3O)n[nH]c2C(F)(F)F)cc1`, the inhibition is reported as 13.2% (active).
`CC(=O)Nc1ccc2cc3ccc(NC(C)=O)cc3nc2c1` was tested, and the inhibition was 29.2% (active).
With `O=C(O)c1cccc(N2C(=O)/C(=C/c3ccc(SCc4ccc(Cl)cc4)o3)SC2=S)c1` the inhibition was 33.7% (active).
In the case of `O=C1NC(=S)S/C1=C\c1ccc(SCc2ccccc2)o1`, the inhibition is reported as 68.3% (active).
For `CC(=O)c1cccc(NC(=O)C2CCCN(S(=O)(=O)c3cccc4cccnc34)C2)c1` (stereo not drawn), the inhibition was 13.1% (active).
With `Cn1cccc1/C=C1\C(=O)NC(=O)N(Cc2ccccc2)C1=O` the inhibition was 13.2% (active).
